Reference: PubChem BioAssay AID720519 (National Center for Advancing Translational Sciences (NCATS), 2013)
Records with an inconclusive call do not appear. Values without a mark were called inactive. Calls of active or inactive are those of the source. Calls come from the whole dose curve; as a rule, active = well fitted activation curve with a large enough effect; inconclusive = small, poorly fitted or top-dose-only effect; inactive = flat fitted curve, though single readings scatter.

Experiment: qHTS for Inhibitors of Cell Surface uPA Generation: Confirmatory Assay for Cherry-picked Compounds; for inhibition: 0% is about no effect
Settings: cell surface uPA activity generation, qHTS confirmation; series mostly up to 115 µM; inhibition: at the top concentration
Procedure, shortened: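 RAW 264.7 cells at 4000/well, incubated overnight, then treated with compounds. After 24 h at 37 C, viability was read by ATPlite luminescence. An increase in signal indicates blocked uPA-dependent LF entry.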
Potency is the fitted concentration of half-maximal effect.

| Structure (SMILES) | inhibition [%] | Potency |
| --- | --- | --- |
| CC1CC(=O)Nc2ccccc2N1C(=O)Cn1cnc2ccc(Br)cc2c1=O (centres undefined) | -0.739 | – |
| NC(=O)CC(NC(=O)Cc1cccc2ccccc12)c1ccc(N2CCN(c3ccccc3)CC2)c([N+](=O)[O-])c1 (centres undefined) | 0.273 | – |
| COc1cccc(-n2c(SCC(=O)Nc3cc(C)on3)nc3c([nH]c4ccccc43)c2=O)c1 | 10.4 | – |
| COc1ccc(Cc2nnc(NC(=O)Nc3ccc(F)cc3)s2)cc1 | 10.6 | – |
| COCCn1c(SCC(=O)Nc2ccc(F)cc2)nc2ccccc2c1=O | 5.44 | – |
| COC(=O)CCSCC(=O)N1N=C(c2ccc(OC)cc2)CC1c1cccc(OC)c1OC (centres undefined) | -3.06 | – |
| Cc1ccc(C)c(N2N=C(C(=O)N(CC(C)C)c3c(N)n(Cc4ccccc4)c(=O)[nH]c3=O)CCC2=O)c1 | -1.48 | – |
| Cc1c(C(=O)N(Cc2ccccc2Cl)C2CCS(=O)(=O)C2)oc2ccccc12 (centres undefined) | -3.3 | – |
| CC(C)OC(=O)c1ccc(N2CCN(c3ccccc3F)CC2)nc1 | -2.84 | – |
| C#CCN1C=C(C(=O)OCC)C(C)NS1(=O)=O (centres undefined) | 1.26 | – |
| COc1ccc(N(C(C)C(=O)NN=C2CCCC2)S(C)(=O)=O)cc1 (centres undefined) | -0.44 | – |
| COC(=O)CNC(=O)COC(=O)/C=C/c1ccccc1[N+](=O)[O-] | -2.86 | – |
| CCCN1CCN(C(=O)CCCn2c(C)c3cnn(-c4ccccc4)c(=O)c3c2C)CC1 | -2.47 | – |
| CCO[C@H]1OC(C(=O)N2CCCCCCC2)=C[C@@H](c2ccc(C(F)(F)F)cc2)[C@@H]1CCCO | -2.91 | – |
| O=C(CNS(=O)(=O)c1ccc(F)cc1)Nc1ccccc1 | -1.01 | – |
| COC(=O)c1c(NC(=O)c2c(OC)cccc2OC)sc2c1C(C(=O)OC)CC2 (centres undefined) | – | 29.3 µM (active) |
| Cc1ccc(Cl)c(N/C=C/C(=O)c2ccccc2)c1 | -2.75 | – |
| CCOc1ccc(NS(=O)(=O)c2ccc(C(=O)N3CCC3)cc2)cc1 | -1.37 | – |
| O=C(COc1cccc2ccccc12)NNC(=O)c1cnccn1 | -2.03 | – |
| Cc1ccc(S(=O)(=O)NNC(=O)c2ccc(F)cc2)cc1 | 0.277 | – |

| Structure (SMILES) | inhibition [%] | Potency |
| --- | --- | --- |
| CC(=O)Nc1ccc(OS(=O)(=O)c2c(C)cc(C)cc2C)cc1 | -3.5 | – |
| COC(=O)C(CCSC)NC(=O)Cn1ncc2c(=O)oc3ccccc3c21 (centres undefined) | 0.519 | – |
| CCn1nc(C)c(CNC(=O)C2CCC(=O)N(CCc3ccc(OC)cc3)C2)c1C (centres undefined) | -1.73 | – |
| Cc1nnc2ccc(-c3ccc(NS(=O)(=O)c4ccc(Cl)s4)cc3)nn12 | -3.05 | – |
| CS(=O)(=O)c1ccc(Cl)c(NC(=O)COC(=O)CNC(=O)c2cccs2)c1 | -0.838 | – |
| COc1ccc(-n2nc(C(=O)Nc3cc(OC)c(OC)c(OC)c3)c3ccccc3c2=O)c(OC)c1 | -2.46 | – |
| COc1ccc(-c2cc(-c3ccccc3)nc3ncnn23)cc1 | -2.6 | – |
| CC(C)NCC1CCc2cc(CO)c([N+](=O)[O-])cc2N1 (centres undefined) | 4.66 | – |
| Cc1cc(/C=N/NC(=O)c2ccccc2F)c(C)n1-c1ccccc1 | -1.81 | – |
| CN(C)S(=O)(=O)c1cccc(C(=O)OCC(=O)NCc2ccc3c(c2)OCO3)c1 | -1.01 | – |
| CN(C)C(=S)Nc1ccc(S(=O)(=O)N2CCCCC2)cc1 | -1.79 | – |
| CC(C)CCN1C(=O)c2ccc(-c3nc4ccccc4c(=O)o3)cc2C1=O | -1.5 | – |
| C=CC(=O)N1C/C(=C/c2ccccc2)C(=O)/C(=C\c2ccccc2)C1 | – | 26.1 µM (active) |
| O=C1OCC/C1=C\c1ccc(O)cc1 | -2.46 | – |
| O=C(CN1C(=O)CSCC1=O)NCc1ccc(F)cc1 | -0.0415 | – |
| Cc1nn(C)c(C)c1S(=O)(=O)N1CCC(C(=O)NC2CCCCCC2)CC1 | -1.06 | – |
| CCCCn1c(N)c(N(Cc2ccccc2OC)C(=O)COc2ccc(C)cc2)c(=O)[nH]c1=O | -1.7 | – |
| COc1cccc(CNC(=O)C2CCCN(S(=O)(=O)c3ccc4c(c3)C(C)(C)C(=O)N4C)C2)c1 (centres undefined) | -0.161 | – |
| Cc1cc(C)cc(NC(=O)C(OC(=O)c2ccc(O)cc2)c2ccccc2)c1 (centres undefined) | -2.37 | – |
